# Assay outcomes deposited in PubChem by National Center for Advancing Translational Sciences (NCATS).
# Rows were chosen to be rich in hits. Some 21% of all compounds tested hit in one or more screens of this group.
# IL-1B inflam inh: inflammasome signaling inhibition, IL-1 beta readout | activity change, % at 57.5 µM | AID 743279 | 4.7% of 360,000 active | THP-1 LPS/ATP IL-1B secretion, AlphaLISA, 16 h; hits give low values; in the data active = activity change below about -50%; inconclusive = mostly about -30% to -49%
#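 THP-1 cells pretreated 1 hr with compounds (up to 57.5 uM final), then stimulated with LPS (250 ng/mL final) plus ATP (1.25 mM final); secreted IL-1B measured by AlphaLISA after 16 hr, decreased signal indicating inhibition.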
# ELG1 DNA repair: blocks ELG1-dependent DNA repair in HEK293T cells | HEK293T ELG1-luciferase reporter, luminescence, 16 h; DNA damage induced by 5-fluorouridine | Potency, µM (top dose mostly 46.1 µM), for inactives: at the top dose activity change, negative = inhibition, usual class: inhibitors | 2.3% of 330,000 active | AID 504467; note: potency is the fitted concentration of half-maximal effect; nearly all actives have a fitted effect of over 55% in size
#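 Luminescence from the luciferase reporter, measured 30 min after ONE-Glo reagent at room temperature, was the read-out. Beforehand, 2,000 cells per well were exposed for 16 hr at 37 °C to 5-fluorouridine together with compound or vehicle.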
# TDP1 cell CPT: DT40-hTDP1 cell growth loss with CPT | chicken DT40 Tdp1-/-;hTDP1 cells + 20 nM CPT, ATP luminescence, 48 h | 12% of 420,000 active | AID 686979 | Potency, µM (series often up to 46.2 µM), for the others: at the highest dose activity change, negative = growth inhibition, most hits filed as inhibitors; note: potency is the fitted concentration of half-maximal effect; nearly all actives have a fitted effect of over 55% in size
#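 Chicken DT40 Tdp1-/- cells complemented with human TDP1, 400 cells/well, exposed to compounds plus 20 nM camptothecin for at least 48 h at 37 C; viability read as ATP content by CellTiter-Glo luminescence.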
# VP16 counter: inhibits Gal4-VP16 luciferase reporter, ROR gamma counter-screen | Drosophila S2 Gal4-VP16 UAS-luciferase, luminescence, 20 h | Potency, µM (top dose mostly 53.6 µM), for inactives: top-dose activity, negative = inhibition, most hits filed as inhibitors | 3.5% of 310,000 active | AID 2546;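 note: Gal4-VP16 expression switched on by copper sulfate through the metallothionein promoter; potency is the fitted concentration of half-maximal effect; nearly all actives have a fitted effect of over 50% in size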
# TDP1 cell noCPT: qHTS for Inhibitors of human tyrosyl-DNA phosphodiesterase 1 (TDP1): qHTS in cells in absence of CPT | 15% of 420,000 active | AID 686978, 2013 | Potency, µM (top dose mostly 46.2 µM), for inactives: at the highest dose activity change, negative = growth inhibition, hits mostly inhibitors | DT40 Tdp1-/- hTDP1 cells, no CPT, ATP luminescence, 48 h; note: potency is the fitted concentration of half-maximal effect; nearly all actives have a fitted effect of over 55% in size
#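 A cellular qHTS used chicken DT40 cells lacking endogenous Tdp1 but carrying stably transfected human TDP1. Compounds were applied without camptothecin, and cell growth kinetics were judged by ATP-dependent luminescence after ≥48 hr.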
# RORg inh: blocks mouse ROR gamma transcriptional activity; Drosophila S2 Gal4-RORgamma UAS-luciferase reporter, 20 h; Potency, µM (titrated, usually from 53.6 µM), inactives show top-dose activity change, negative = inhibition, usual class: inhibitors; 5.4% of 310,000 active; note: potency is the fitted concentration of half-maximal effect; nearly all actives have a fitted effect of over 60% in size
# Target sequence (P51450 whole entry, looked up, the tested form may be a part): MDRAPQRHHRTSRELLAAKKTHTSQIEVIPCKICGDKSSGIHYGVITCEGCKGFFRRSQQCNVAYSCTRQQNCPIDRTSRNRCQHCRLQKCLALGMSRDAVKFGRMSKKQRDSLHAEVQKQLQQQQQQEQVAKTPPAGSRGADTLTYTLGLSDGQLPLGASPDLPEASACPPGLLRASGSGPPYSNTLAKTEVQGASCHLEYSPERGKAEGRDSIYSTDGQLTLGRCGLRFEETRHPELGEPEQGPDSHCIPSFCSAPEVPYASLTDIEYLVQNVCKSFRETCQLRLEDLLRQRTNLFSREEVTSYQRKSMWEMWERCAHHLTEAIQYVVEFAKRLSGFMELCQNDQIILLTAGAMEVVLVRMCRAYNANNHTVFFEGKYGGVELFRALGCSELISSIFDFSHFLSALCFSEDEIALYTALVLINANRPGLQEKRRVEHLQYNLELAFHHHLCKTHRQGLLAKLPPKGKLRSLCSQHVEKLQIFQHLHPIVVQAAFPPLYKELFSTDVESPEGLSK
#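 Using a luciferase readout, inhibitors were identified by reduced reporter activity in Drosophila cells coexpressing a copper-inducible Gal4–ROR gamma fusion and UAS-driven Photinus luciferase, incubated 20 hr after 700 uM copper sulfate.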
# Active calls of the source: *; ? = inconclusive; · = no result shown; [ ] = another dose, or the depositor's remark. Unless noted, calls come from the whole dose curve; as a rule, active = well fitted curve in the direction sought with a large enough effect; inconclusive = small, poorly fitted or top-dose-only effect, or another doubt; inactive = no such curve, though single readings can be large; an effect the other way counts as inactive or inconclusive. % is set by controls: 0 for no effect and ±100 for the full control effect.
SMILES,IL-1B inflam inh,ELG1 DNA repair,TDP1 cell CPT,VP16 counter,TDP1 cell noCPT,RORg inh
COc1ccc(CCN2CC(C(=O)N3CCC(OC)CC3)CCC2=O)cc1 (stereo not given),-16,18%,4%,2%,-2%,-10%
CSc1ccc(-c2nc3ccc(C)cn3c2Nc2ccccc2C)cc1,·,·,-18%,·,7%,·
CC(=O)Nc1ccc(NC(=O)CCCSc2nc3ccccc3s2)cc1,40,-1%,-29%,5µM*,-10%,7.1µM*
O=C(CC(c1ccccc1)c1ccccc1)N1CCN(c2ccccn2)CC1,-25,10%,?,-7%,18µM*,11%
CC(C)(C)n1nnnc1C(c1cc2cc3c(cc2[nH]c1=O)OCO3)N1CCN(c2ccccc2)CC1 (stereo not given),?,-25%,-12%,-7%,-18%,-6%
CC1CN(S(=O)(=O)c2cccc(C(=O)N(C)C3CCCCC3)c2)CC(C)O1 (stereo not given),38,·,18µM*,·,10µM*,·
O=C(NCC(c1cccnc1)N1CCc2ccccc21)c1ccc(F)c(F)c1 (stereo not given),·,·,13µM*,·,9.2µM*,·
Fc1ccc(-c2noc3ncnc(N4CCCCC4)c23)cc1,·,·,18µM*,·,23µM*,·
N#Cc1ccc(OCC(O)CN2CCN(C(c3ccccc3)c3ccccc3)CC2)cc1 (stereo not given),-20,-6%,?,-5%,18µM*,-26%
CCc1cccc(C)c1NC(=O)Cn1ccn(-c2ccc(F)cc2)c(=O)c1=O,·,·,10%,·,7%,·
CC(=O)Nc1ccc(C)cc1-c1nc2ccccc2n(Cc2cccc(Br)c2)c1=O,·,·,-18%,·,-11%,·
COc1ccccc1-c1nn(Cc2ccccc2)cc1C(=O)NCC(c1ccco1)N1CCCC1 (stereo not given),14,0%,?,·,0%,·
Nc1ncc(-c2ccccc2)c(-c2ccc(O)cc2O)n1,-92*,?,-7%,-1%,?,31%
COc1cc(S(=O)(=O)N2CCOCC2)ccc1NC(=O)c1cc2c(s1)CCC2,?,-27%,16µM*,-6%,26µM*,16%
CC(C)C[C@@H](CO)N1CCN(CC(C)C)CCC1=O,6,-5%,4%,2%,-14%,0%
CCOc1ccccc1Oc1c(C)oc2c(CN3CCN(CCO)CC3)c(O)ccc2c1=O,5,1%,-4%,-5%,-2%,-6%
CCOc1ccc(C(=O)c2ccccc2C(=O)O)cc1OCC,17,2%,0%,-9%,0%,2%
COC(=O)c1cn(-c2ccccc2)nc1-c1ccc(OC)c(OC)c1,11,?,-2%,-10%,?,11%
CCc1cc(=O)oc2cc(C)cc(OCC(=O)NCCc3c[nH]c4ccccc34)c12,?,5.8µM*,?,-5%,?,12%
CC(C(=O)Nc1ccccc1)c1ccc(-c2ccccc2)c(F)c1 (stereo not given),?,?,18µM*,?,23µM*,31%
Oc1ccc(/C=N/Nc2ccc3ccccc3c2)c(O)c1,-14,?,-6%,-5%,-12%,-37%
CCn1c(CNC(=O)C23CC4CC(CC(C4)C2)C3)nnc1SCC(=O)Nc1ccc(C)cc1,·,·,-21%,·,?,·
Cc1ccc2oc(-c3cc(NC(=O)CC(C)C)ccc3Cl)nc2c1,·,·,10µM*,·,12µM*,·
O=C(Oc1cccc2cccnc12)c1cccc(N2C(=O)C3C4CCC(C4)C3C2=O)c1 (stereo not given),-81*,?,4.1µM*,?,4.6µM*,2.5µM*
CCCCCC(=O)c1cc(CC(C(=O)OC)C(=O)OC)cc2cc(OC)c(OC)cc12,·,·,·,2%[10 µM],·,0%[10 µM]
SMILES,IL-1B inflam inh,ELG1 DNA repair,TDP1 cell CPT,VP16 counter,TDP1 cell noCPT,RORg inh
Brc1ccc(-c2cn3ccccc3n2)s1,4,?,7.3µM*,?,23µM*,?
Cc1[nH]n(-c2ccccc2)c(=O)c1/C=N/n1c(C)nc2ccccc2c1=O,15,-5%,?,?,?,5.6µM*
O=C(Nc1cccnc1)Nc1cccc(F)c1,19,?,-28%,·,13µM*,·
O=S(=O)(/N=C(/Sc1ccccc1)c1ccccc1)c1ccccc1,-104*,-1%,8.2µM*,4%,15µM*,-18%
COc1cccc(CNC(=O)CN2N=C(c3ccc(C)cc3)CCC2=O)c1,·,·,-16%,·,-20%,·
COC(=O)CSc1nc(C)cc(C)c1C#N,-11,10%,-5%,8%,-5%,-9%
CC(C)Oc1ccc(C(CC(=O)O)c2ccc(F)cc2)cc1 (stereo not given),19,23%,23%,-9%,-2%,9%
CCOC(=O)CN1C(=O)C(O)(CC(=O)c2cccc(OC)c2)c2ccccc21 (stereo not given),17,-4%,?,-3%,16µM*,22%
O=S(=O)(Nc1ccc(Br)cc1)c1cccc2nonc12,0,2%,11%,1%,4%,20%
CCCCC/C=C\C/C=C\C/C=C\C=C\[C@@H](O)CCCC(=O)O,·,·,5%[0.628 µM],1%,-12%[0.628 µM],-25%
C[C@@H]1CN([C@@H](C)CO)C(=O)c2cc(NC(=O)C3CCCCC3)ccc2O[C@@H](C)CCCCO[C@@H]1CN(C)Cc1ccncc1,-4,·,-20%,·,-21%,·
C/C=C/c1cccc(-c2nc(C(=O)NC3CCC3)cc3c2[C@H](CCO)N(S(=O)C(C)(C)C)C3)c1 (stereo not given in full),-19,·,?,·,?,·
Cc1cccc(CS(=O)(=O)Cc2ccc(C(=O)NCc3ccc(Cl)cc3)o2)c1,·,·,16µM*,·,23µM*,·
CCCCC(=O)N(C)c1c(CC)nc2c(OCC3CCCCC3)cccn12,-22,·,?,·,21µM*,·
CC[N+](CC)(CCNC(=O)C(=O)NCC[N+](CC)(CC)Cc1ccccc1Cl)Cc1ccccc1Cl,·,·,-9%,-4%,10%,17%[10 µM]
CC(=O)NCCC(=O)Nc1cc(S(=O)(=O)N2CCCCC2)ccc1N1CCCCC1,-2,-16%,?,·,23µM*,·
Cc1nc(P(=O)(c2ccccc2)c2ccccc2)c(N2CCOCC2)o1,-19,3%,-11%,5%,0%,-8%
Cc1ccc(/C=C/C(=O)c2c(C)cc(C)[nH]c2=O)cc1,-94*,21µM*,8.9µM*,?,11µM*,?
COc1ccccc1-c1noc(CCCC(=O)NC2CCCCC2)n1,26,-3%,0%,1%,-12%,35%
Cc1ccc(C)c(S(=O)(=O)N2CCN(C(=O)C3CCN(C(=O)c4ccc(F)cc4)CC3)CC2)c1,0,?,?,·,?,·
COc1ccc(C(C)(O)c2nc(-c3cccc(O)c3)cs2)cc1 (stereo not given),?,·,18µM*,·,23µM*,·
CCOc1ccc(C2=Nn3c(nnc3-c3ccccc3OC)SC2)cc1,121,-13%,0.21µM*,-9%,0.18µM*,15%
